A number with no mark means an inactive call. Records with an inconclusive call do not appear. A call without a number means that no potency is given here. Calls of active or inactive are those of the source. Unless noted, the call rests on the fitted dose curve; in most records, active means well fitted curve in the direction sought with a large enough effect; inconclusive means small, poorly fitted or top-dose-only effect, or another doubt; inactive means no such curve, though single readings can be large; an effect the other way counts as inactive or inconclusive.
Assays:
[1] = Primary qHTS for small molecule stabilizers of the endoplasmic reticulum resident proteome: Secreted ER Calcium Modulated Protein (SERCaMP) assay (AID 1508630)
How it was run: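 GLuc-SERCaMP-expressing SH-SY5Y cells, pretreated 16 h with compound, are challenged with thapsigargin to empty ER calcium stores; after 4 h, coelenterazine is added directly to the medium and luminescence is imaged.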

[2] = target: DNA repair nuclease/redox regulator APEX1 (Homo sapiens) (UniProt P27695); assay: qHTS Validation Assay for Inhibitors of the Human Apurinic/apyrimidinic Endonuclease 1 (APE1) (AID 1705;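 further: TAMRA fluorescence gain over two minutes as APE1 cuts a quenched THF abasic duplex; series mostly up to about 57 µM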)
How it was run: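 Human APE1 was preincubated with compound for 15 min at room temperature, then 50 nM (final) THF-abasic double-stranded DNA substrate bearing 5'-TAMRA and 3'-BHQ-2 was added. Incision-driven fluorescence rise (ex 525/em 598 nm) was read kinetically.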

[3] = Counterscreen for APE1 Inhibitors: Fluorescent Dye Displacement Validation Assay (AID 1707)
How it was run: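 Thiazole Orange (250 nM) bound to 50 nM TAMRA-labelled dsDNA with tetrahydrofuran abasic site; displacement by DNA-binding compounds lowers fluorescence. Buffer 50 mM Tris-HCl pH 7.5, 50 mM NaCl, 2 mM MgCl2, 0.01% Tween-20; endpoint read at 480/540 nm.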

[4] = target: Endonuclease 4 (Escherichia coli (strain K12)) (UniProt P0A6C1); assay: Counterscreen for APE1 Inhibitors: qHTS Validation Assay for Inhibitors of Endonuclease IV (AID 1708)
How it was run: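 qHTS concentration-response format; LOPAC1280 tested under APE1-screen conditions. 2 nM enzyme, 15 min compound preincubation at RT, then 50 nM TAMRA/BHQ-2 abasic substrate; kinetic fluorescence read, three reads at 60 s intervals.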

[5] = qHTS for differential inhibitors of proliferation of Plasmodium falciparum line 7G8 (AID 1815);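 further: potency means the concentration at half of the fitted maximal effect; parasite growth measured after three days of incubation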
[6] = qHTS for differential inhibitors of proliferation of Plasmodium falciparum line GB4 (AID 1816); conditions: Potency: Plasmodium falciparum GB4 proliferation inhibition;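 further: potency means the concentration at half of the fitted maximal effect; parasite growth measured after 72 h incubation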
[7] = qHTS for differential inhibitors of proliferation of Plasmodium falciparum line 3D7 (AID 1876); further: potency means the concentration at half of the fitted maximal effect
[8] = qHTS for differential inhibitors of proliferation of Plasmodium falciparum line D10 (AID 1877);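 further: potency means the concentration at half of the fitted maximal effect; parasites grown with compound for 72 h before DNA staining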
[9] = qHTS for differential inhibitors of proliferation of Plasmodium falciparum line Dd2 (AID 1882); conditions: Potency: Plasmodium falciparum Dd2 proliferation inhibition; further: potency means the concentration at half of the fitted maximal effect; nearly all actives have a fitted effect of over 65% in size
How it was run: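 Dd2-infected erythrocytes (0.3% parasitemia, 2.5% hematocrit final) incubated with compound 72 h at 37 C, 5% CO2; lysed with saponin/Triton buffer containing SYBR Green I, incubated overnight in the dark, then read by fluorescence (485/535 nm). Normalized to 0.29 uM artemisinin and DMSO.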

[10] = qHTS for differential inhibitors of proliferation of Plasmodium falciparum line W2 (AID 1883); conditions: Potency: Plasmodium falciparum W2 proliferation inhibition;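 further: potency means the concentration at half of the fitted maximal effect; parasites grown with compound for 72 h before lysis and staining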
[11] = qHTS for differential inhibitors of proliferation of Plasmodium falciparum line HB3 (AID 1886); conditions: Potency: Plasmodium falciparum HB3 proliferation inhibition;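 further: potency means the concentration at half of the fitted maximal effect; parasites grown with compound for 72 h before SYBR Green readout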
[12] = target: Ferritin light chain (Equus caballus) (UniProt P02791); assay: qHTS Validation Assay for Identification of Novel General Anesthetics (AID 2323); further: series mostly up to about 77 µM
How it was run: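 Competitive displacement of profluorescent 1-aminoanthracene (1-AMA, 50% saturated solution in PBS) from 10 uM horse-spleen apoferritin. Compounds incubated 10 min at room temperature; fluorescence read at 380 nm excitation/535 nm emission, normalized to free 1-AMA and complex, fitted with four-parameter Hill equation.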

[13] = target: ATP-dependent DNA helicase Q1 (Homo sapiens) (UniProt P46063); assay: qHTS Validation Assay for Inhibitors of RecQ-Like Dna Helicase 1 (RECQ1) (AID 2353)
How it was run: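 50 nM RECQ1T1 preincubated 15 min with compound in Tris pH 8.0 buffer with MgCl2, DTT, Tween-20 and 2.5 ug/ml poly(dI-dC); started with 200 nM TAMRA/BHQ-2 forked duplex and 2 mM ATP. Unwinding read as fluorescence (525/598 nm), two reads 2 h apart.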

[14] = target: RecQ-like DNA helicase BLM (Homo sapiens) (UniProt P54132); assay: qHTS Validation Assay for Inhibitors of Bloom's syndrome helicase (BLM) (AID 2364)
How it was run: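 Forked 20-bp duplex substrate (200 nM, TAMRA/BHQ-2) plus 2 mM ATP added after 15 min compound preincubation with 50 nM enzyme, pH 8.0, poly(dI-dC) 2.5 ug/ml. Strand separation followed by fluorescence (525/598 nm) over 2 h, normalized to enzyme-free and DMSO controls.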

[15] = Quantitative high throughput screen for delayed death inhibitors of the malarial parasite plastid, 96 hour incubation (AID 488745);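 further: luciferase-expressing P. falciparum in erythrocytes at 2% hematocrit and 0.1% parasitemia; series mostly up to about 29 µM; nearly all actives have a fitted effect of over 70% in size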
How it was run: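 Infected erythrocytes were added to compound in Albumax-supplemented RPMI 1640 at 0.1% parasitemia and 2% hematocrit (final), incubated 96 h at 37 C under 5% CO2, then luciferase reagent was added and luminescence measured.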

[16] = Quantitative high throughput screen for delayed death inhibitors of the malarial parasite plastid, 48 hour incubation (AID 488752); further: potency means the concentration at half of the fitted maximal effect; nearly all actives have a fitted effect of over 65% in size
How it was run: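 Readout is firefly luciferase luminescence from a reporter integrated into the parasite genome, with lower signal taken as inhibited growth. Infected red cells (0.1% parasitemia, 2% hematocrit final) are cultured with compound for one 48 h cycle at 37 C.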

[17] = target: M-phase phosphoprotein 8 (Homo sapiens) (UniProt Q99549); assay: qHTS Validation Assay for Inhibitors for MPP8 Chromodomain Interactions with Methylated Histone Tails (AID 488949); further: potency means the concentration at half of the fitted maximal effect; nearly all actives have a fitted effect of over 55% in size
How it was run: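 MPP8 (50 nM) was preincubated with biotinylated H3(1-18)K9me3 peptide (50 nM) in PBS pH 7.4, 0.01% Tween-20 for 30 min at room temperature, then with compounds for 30 min; binding was detected by AlphaScreen.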

[18] = target: Transient receptor potential cation channel subfamily V member 1 (Homo sapiens) (UniProt Q8NER1); assay: HTS Assay for Compounds that Act as Enhancers of the Vanilloid Receptor 1 (AID 488979)
How it was run: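 Calcium influx kinetics via Fluo-8 (480/520 nm) in TRPV1-expressing cells, 2000/well cultured overnight at 35.5C. Compound-alone read 3 min (agonist phase), followed by EC20 capsaicin challenge for 2 min (enhancer phase).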

[19] = target: Thyrotropin receptor (Homo sapiens) (UniProt P16473); assay: qHTS Assay for Antagonists of the Thyroid Stimulating Hormone Receptor (AID 488980); further: series mostly up to about 58 µM
How it was run: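 HEK293 cells transfected with human TSHR, suspended in HEPES-buffered HBSS with 70 uM RO 20-1724, were treated with compounds plus TSH at EC80 (4 nM final). cAMP was measured by competitive HTRF (cryptate anti-cAMP antibody, cAMP-d2 acceptor).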

[20] = target: Thyrotropin-releasing hormone receptor (Homo sapiens) (UniProt P34981); assay: qHTS for Small Molecule Agonists and Allosteric Enhancers of Human TRH Receptor: Validation Screen for Agonists (AID 493127;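 active means calcium activation more than 3 SD above the typical response in the agonist read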;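 further: intracellular calcium rise by fluo-8 fluorescence before TRH EC20 addition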); conditions: TRH receptor agonist cell assay; at 2 µM; hits give high values
How it was run: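 Cells 2000/well, 10% FCS, 18 h 33.5C/5% CO2 → fluo-8 Ca dye, RT 30 min–1.5 h → FDSS baseline 10 × 1 s → compound added → 230 cycles (1 s/cycle) agonist mode. TRH controls.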

[21] = target: Galactokinase (Homo sapiens) (UniProt P51570); assay: qHTS Validation Assay for Inhibitors of Human Galactokinase (GALK) (AID 493189)
How it was run: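 GALK (5 nM) with 35 uM ATP and 100 uM galactose in HEPES pH8.0, MgCl2, NaCl, DTT, BSA; 1 h at room temperature. Residual ATP read by Kinase-Glo Plus luminescence after 10 min.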

[22] = Confirmatory qHTS for small molecule stabilizers of the endoplasmic reticulum resident proteome: Secreted ER Calcium Modulated Protein (SERCaMP) assay (AID 1508628); further: potency means the concentration at half of the fitted maximal effect; nearly all actives have a fitted effect of over 40% in size
How it was run: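 SH-SY5Y cells stably expressing GLuc-SERCaMP, treated 16 h with compound (primary 1.53, 7.67, 38.3 uM; confirmation 11 concentrations, up to 76.6 uM), then 100 nM thapsigargin for 4 h. Secreted Gaussia luciferase in medium read by coelenterazine luminescence.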

Thyrotropin-releasing hormone receptor (Homo sapiens), sequence (P34981 whole entry, looked up): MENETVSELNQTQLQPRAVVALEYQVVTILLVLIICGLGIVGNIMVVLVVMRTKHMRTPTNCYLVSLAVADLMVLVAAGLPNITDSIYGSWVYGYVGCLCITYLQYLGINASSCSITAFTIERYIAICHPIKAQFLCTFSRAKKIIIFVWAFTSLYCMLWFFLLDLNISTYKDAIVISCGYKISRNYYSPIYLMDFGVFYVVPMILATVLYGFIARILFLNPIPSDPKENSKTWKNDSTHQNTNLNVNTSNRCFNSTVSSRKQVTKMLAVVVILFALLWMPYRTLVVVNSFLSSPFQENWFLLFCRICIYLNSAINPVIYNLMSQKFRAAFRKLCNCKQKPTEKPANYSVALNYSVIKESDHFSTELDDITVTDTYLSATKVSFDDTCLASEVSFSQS
Galactokinase (Homo sapiens), sequence (P51570 whole entry, looked up): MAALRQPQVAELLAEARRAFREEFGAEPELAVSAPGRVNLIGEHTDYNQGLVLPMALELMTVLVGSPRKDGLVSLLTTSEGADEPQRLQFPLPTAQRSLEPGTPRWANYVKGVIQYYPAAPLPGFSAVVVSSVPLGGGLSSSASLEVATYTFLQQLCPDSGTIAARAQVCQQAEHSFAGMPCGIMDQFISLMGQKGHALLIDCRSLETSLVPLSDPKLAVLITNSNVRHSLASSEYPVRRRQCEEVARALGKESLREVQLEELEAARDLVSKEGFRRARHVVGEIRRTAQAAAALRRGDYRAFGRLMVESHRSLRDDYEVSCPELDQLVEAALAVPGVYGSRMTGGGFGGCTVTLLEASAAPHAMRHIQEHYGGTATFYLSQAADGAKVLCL
ATP-dependent DNA helicase Q1 (Homo sapiens), sequence (P46063 whole entry, looked up): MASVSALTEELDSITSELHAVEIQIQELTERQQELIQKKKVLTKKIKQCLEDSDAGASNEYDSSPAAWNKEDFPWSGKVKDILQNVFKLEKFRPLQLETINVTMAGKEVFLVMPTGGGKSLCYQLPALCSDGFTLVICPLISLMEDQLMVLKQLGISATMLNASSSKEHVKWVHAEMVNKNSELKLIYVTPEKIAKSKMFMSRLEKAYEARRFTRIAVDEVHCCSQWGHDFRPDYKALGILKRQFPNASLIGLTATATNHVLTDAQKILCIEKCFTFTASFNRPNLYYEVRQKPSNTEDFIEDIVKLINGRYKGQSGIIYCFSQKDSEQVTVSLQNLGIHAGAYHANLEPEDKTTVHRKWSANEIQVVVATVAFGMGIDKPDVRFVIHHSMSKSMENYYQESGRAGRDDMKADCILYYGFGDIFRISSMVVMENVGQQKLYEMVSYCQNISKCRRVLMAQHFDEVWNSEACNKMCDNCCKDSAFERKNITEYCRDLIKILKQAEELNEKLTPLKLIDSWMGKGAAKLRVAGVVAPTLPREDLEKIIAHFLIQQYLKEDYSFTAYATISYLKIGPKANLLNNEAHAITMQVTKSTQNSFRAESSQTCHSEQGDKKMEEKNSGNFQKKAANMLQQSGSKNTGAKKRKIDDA
DNA repair nuclease/redox regulator APEX1 (Homo sapiens), sequence (P27695 whole entry, looked up): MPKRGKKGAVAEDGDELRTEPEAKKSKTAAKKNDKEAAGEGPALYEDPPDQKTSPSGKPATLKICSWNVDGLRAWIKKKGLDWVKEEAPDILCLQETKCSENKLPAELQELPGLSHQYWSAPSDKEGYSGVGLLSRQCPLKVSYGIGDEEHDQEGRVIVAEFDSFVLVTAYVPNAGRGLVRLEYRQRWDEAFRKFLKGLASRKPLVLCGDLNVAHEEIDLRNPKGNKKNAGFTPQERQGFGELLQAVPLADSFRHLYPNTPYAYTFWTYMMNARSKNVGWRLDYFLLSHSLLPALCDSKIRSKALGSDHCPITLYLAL
RecQ-like DNA helicase BLM (Homo sapiens), sequence (P54132 whole entry, looked up): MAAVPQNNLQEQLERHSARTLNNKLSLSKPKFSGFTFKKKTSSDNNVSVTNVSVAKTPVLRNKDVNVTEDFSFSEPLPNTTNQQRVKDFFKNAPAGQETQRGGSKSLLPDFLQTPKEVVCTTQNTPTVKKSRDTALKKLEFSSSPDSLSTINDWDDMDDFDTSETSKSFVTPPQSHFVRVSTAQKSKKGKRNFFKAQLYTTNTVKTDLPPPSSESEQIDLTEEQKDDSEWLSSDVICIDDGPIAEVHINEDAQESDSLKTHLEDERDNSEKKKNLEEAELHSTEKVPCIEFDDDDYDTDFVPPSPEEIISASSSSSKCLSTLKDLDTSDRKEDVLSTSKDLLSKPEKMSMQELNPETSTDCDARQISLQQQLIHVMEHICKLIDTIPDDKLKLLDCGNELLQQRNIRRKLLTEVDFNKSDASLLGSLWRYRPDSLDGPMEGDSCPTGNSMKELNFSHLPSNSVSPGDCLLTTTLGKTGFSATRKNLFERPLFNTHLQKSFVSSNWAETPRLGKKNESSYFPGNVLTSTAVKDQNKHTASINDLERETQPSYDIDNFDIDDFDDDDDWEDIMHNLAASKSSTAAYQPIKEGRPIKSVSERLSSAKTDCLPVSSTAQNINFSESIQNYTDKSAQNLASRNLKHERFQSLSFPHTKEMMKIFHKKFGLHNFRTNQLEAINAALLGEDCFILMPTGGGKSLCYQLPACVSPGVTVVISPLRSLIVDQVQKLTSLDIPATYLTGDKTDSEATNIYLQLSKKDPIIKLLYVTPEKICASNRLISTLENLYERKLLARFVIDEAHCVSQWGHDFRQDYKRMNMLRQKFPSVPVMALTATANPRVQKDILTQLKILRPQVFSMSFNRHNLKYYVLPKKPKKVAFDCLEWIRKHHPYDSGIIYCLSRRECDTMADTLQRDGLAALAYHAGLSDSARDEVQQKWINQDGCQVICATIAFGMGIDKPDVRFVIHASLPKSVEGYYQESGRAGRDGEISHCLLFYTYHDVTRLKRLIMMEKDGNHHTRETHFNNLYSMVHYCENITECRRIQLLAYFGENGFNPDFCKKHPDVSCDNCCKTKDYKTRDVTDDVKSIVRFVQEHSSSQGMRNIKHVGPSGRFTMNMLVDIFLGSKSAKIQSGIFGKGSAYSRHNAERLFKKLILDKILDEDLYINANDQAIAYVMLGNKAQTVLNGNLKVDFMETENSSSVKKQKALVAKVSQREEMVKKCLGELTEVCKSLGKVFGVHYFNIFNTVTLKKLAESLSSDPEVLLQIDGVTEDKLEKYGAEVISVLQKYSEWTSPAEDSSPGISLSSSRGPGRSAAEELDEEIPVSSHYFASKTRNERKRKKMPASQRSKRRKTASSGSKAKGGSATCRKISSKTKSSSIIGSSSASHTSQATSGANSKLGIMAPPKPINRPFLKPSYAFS
Thyrotropin receptor (Homo sapiens), sequence (P16473 whole entry, looked up): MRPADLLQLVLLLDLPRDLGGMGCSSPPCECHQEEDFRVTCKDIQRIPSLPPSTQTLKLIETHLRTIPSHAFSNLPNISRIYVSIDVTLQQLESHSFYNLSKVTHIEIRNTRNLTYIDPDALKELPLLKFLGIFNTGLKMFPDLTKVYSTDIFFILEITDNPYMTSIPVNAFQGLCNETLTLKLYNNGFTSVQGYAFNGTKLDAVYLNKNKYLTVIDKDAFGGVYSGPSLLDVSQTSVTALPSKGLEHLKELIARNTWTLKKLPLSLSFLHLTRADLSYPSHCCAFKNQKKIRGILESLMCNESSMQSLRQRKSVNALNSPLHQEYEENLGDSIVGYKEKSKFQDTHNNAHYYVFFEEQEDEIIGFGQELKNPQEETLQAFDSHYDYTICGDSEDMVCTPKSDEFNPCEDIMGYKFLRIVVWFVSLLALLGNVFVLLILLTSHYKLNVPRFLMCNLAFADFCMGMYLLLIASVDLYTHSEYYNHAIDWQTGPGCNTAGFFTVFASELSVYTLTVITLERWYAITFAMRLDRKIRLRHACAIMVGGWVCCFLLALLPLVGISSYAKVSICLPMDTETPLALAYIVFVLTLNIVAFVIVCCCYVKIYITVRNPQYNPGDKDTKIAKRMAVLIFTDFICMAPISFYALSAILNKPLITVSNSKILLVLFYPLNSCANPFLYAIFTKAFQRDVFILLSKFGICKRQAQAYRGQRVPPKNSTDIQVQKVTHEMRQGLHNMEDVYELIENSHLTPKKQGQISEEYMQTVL
Transient receptor potential cation channel subfamily V member 1 (Homo sapiens), sequence (Q8NER1 whole entry, looked up): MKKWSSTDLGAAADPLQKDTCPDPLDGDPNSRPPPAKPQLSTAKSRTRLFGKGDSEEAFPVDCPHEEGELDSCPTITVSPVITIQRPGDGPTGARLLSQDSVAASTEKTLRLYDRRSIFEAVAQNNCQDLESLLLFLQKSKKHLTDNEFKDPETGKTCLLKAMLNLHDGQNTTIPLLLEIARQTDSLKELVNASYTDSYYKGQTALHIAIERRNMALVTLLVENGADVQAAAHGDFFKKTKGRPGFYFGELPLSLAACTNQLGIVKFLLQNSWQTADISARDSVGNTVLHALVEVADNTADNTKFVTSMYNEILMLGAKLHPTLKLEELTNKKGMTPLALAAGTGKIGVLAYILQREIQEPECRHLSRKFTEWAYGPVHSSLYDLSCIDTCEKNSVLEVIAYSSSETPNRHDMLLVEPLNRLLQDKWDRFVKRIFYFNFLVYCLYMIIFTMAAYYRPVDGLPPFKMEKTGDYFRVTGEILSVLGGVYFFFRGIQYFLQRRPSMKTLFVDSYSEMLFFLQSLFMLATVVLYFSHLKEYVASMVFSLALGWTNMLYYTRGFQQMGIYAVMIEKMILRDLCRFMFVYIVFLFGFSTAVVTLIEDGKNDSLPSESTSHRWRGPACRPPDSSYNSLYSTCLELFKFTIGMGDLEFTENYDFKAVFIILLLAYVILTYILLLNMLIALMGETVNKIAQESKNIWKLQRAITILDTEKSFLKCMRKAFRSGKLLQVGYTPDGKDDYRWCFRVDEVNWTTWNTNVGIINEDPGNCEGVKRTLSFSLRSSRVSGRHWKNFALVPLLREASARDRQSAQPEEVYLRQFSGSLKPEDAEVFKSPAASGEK
Ferritin light chain (Equus caballus), sequence (P02791 2-175 limits assumed): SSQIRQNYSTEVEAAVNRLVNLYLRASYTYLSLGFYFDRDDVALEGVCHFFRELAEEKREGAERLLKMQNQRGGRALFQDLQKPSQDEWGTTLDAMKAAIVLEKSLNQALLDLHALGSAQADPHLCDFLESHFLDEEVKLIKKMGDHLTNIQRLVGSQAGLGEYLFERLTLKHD

For `CC1(C)C2C[C@@H](O)[C@]3(C)C(CC[C@@]4(C)[C@H](c5ccoc5)C[C@H]5O[C@]543)[C@@]2(C)[C@@H](O)C[C@H]1O` (stereo partly drawn), the outcome [1] was “inactive”.
For `CC(n1cc(C[C@H](N)C(=O)O)c2ccccc21)n1cc(C[C@H](N)C(=O)O)c2ccccc21`, the outcome [1] was “inactive”.
With `C=CCN1CCc2cccc3c2C1Cc1ccc(O)c(O)c1-3` (stereo not drawn) the Potency [2] was “inactive”, the outcome [3] was “inactive” and the Potency [4] was “inactive”. For the same compound, the Potency [5] was 2820 nM (active), the Potency [6] was 2000 nM (active) and the Potency [7] was 2820 nM (active). For the same compound, the Potency [8] was 2000 nM (active), the Potency [9] was 2820 nM (active) and the Potency [10] was 2510 nM (active). The Potency [11] was 2000 nM (active), the Potency [12] was “inactive” and the outcome [13] was “inactive”. The outcome [14] was “inactive”, the Potency [15] was “inactive” and the Potency [16] was 10400 nM (active). The Potency [17] was 6310 nM (active), the outcome [18] was “inactive” and the outcome [19] was “inactive”. For the same compound, the activation [20] was -2.75%, the outcome [21] was “inactive” and the Potency [22] was 39800 nM (active).
